{"source": "PubChem BioAssay (NCATS)", "note": "Results filed as inconclusive are left out. Values without a mark were called inactive. The source made the active and inactive calls. Calls follow the shape of the dose curve; as a rule, active = well fitted inhibition curve with a large enough effect; inconclusive = small, poorly fitted or top-dose-only effect; inactive = no such curve, though single readings can be large or run the other way. Potency is read from the fitted curve at half-maximal effect."}
{"experiment": "NS1 protein of Zika virus - qHTS assay to identify small molecule inhibitors in human HEK 293 cells (AID 1347053); also: nearly all actives have a fitted effect of over 55% in size;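 as to activity change, negative = inhibition: plate controls were infected untreated cells for no effect and uninfected cells for full effect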", "settings": "HEK293 ZIKV MR766 infection, NS1 TR-FRET, 24 h; series mostly up to 46.1 µM; activity change, negative = inhibition: at the top concentration", "in_short": "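Read-out is a two-antibody TR-FRET for ZIKV NS1, normalized between uninfected cells and infected cells. Compound added 1 h before MR766 infection at MOI 0.5; human HEK 293 cells incubated 24 h, 37 C.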"}
{"smiles": "CC1=C(C(=O)Nc2cc3cn[nH]c3cc2F)C(c2ccc(C(F)(F)F)cc2)CC(=O)N1", "note": "(stereo unspecified)", "activity change, negative = inhibition": "-2.05%"}
{"smiles": "COc1cc(C=CC(=O)O)ccc1O", "activity change, negative = inhibition": "-4.61%"}
{"smiles": "Cc1csc(-c2nnc(Nc3ccc(Oc4ncccc4-c4ccnc(N)n4)cc3)c3ccccc23)c1", "activity change, negative = inhibition": "10.7%"}
{"smiles": "CN(C)c1nc(Cc2ccc(NC(=O)c3ccc(C(F)(F)F)cc3)cc2)nc(N(C)C)c1CC(=O)O", "activity change, negative = inhibition": "2.19%"}
{"smiles": "O=C1C(c2c(O)[nH]c3ccccc23)=Nc2ccccc21", "activity change, negative = inhibition": "-0.683%"}
{"smiles": "Cc1ccccc1C(C(=O)NC1CCCCC1)N(C(=O)CNc1ccc(C#N)cc1)c1cccc(F)c1", "note": "(stereo unspecified)", "activity change, negative = inhibition": "16.4%"}
{"smiles": "CNC1CCC(N(Cc2cccc(-c3ccncc3)c2)C(=O)c2sc3ccccc3c2Cl)CC1", "note": "(stereo unspecified)", "Potency": "9.35 µM (active)"}
{"smiles": "CCOC(=O)N1c2ccc(C(F)(F)F)cc2[C@@H](N(Cc2cc(C(F)(F)F)cc(C(F)(F)F)c2)C(=O)OC)C[C@H]1CC", "activity change, negative = inhibition": "3.47%"}
{"smiles": "C[C@@H]1CC=CC=CC=CC=C[C@@H](O[C@@H]2O[C@H](C)[C@@H](O)[C@H](N)[C@H]2O)C[C@@H]2O[C@](O)(C[C@@H](O)C[C@@H]3O[C@@H]3C=CC(=O)O1)C[C@H](O)[C@@H]2C(=O)O", "activity change, negative = inhibition": "12%"}
{"smiles": "CC(C)[C@H](O)C(=O)N[C@@H](C)C(=O)N[C@@H]1C(=O)N(C)CCc2ccccc21", "activity change, negative = inhibition": "3.69%"}
{"smiles": "CCC[C@@H](NC(=O)[C@@H]1[C@H]2CCC[C@@H]2CN1C(=O)[C@@H](NC(=O)[C@@H](NC(=O)c1cnccn1)C1CCCCC1)C(C)(C)C)C(=O)C(=O)NC1CC1", "activity change, negative = inhibition": "6.37%"}
{"smiles": "C[C@@]1(C(=O)Nc2ccc(F)nc2)CCCN1c1nc(Nc2cc(C3CC3)[nH]n2)c2cccn2n1", "activity change, negative = inhibition": "5.54%"}
{"smiles": "Cc1cn([C@@H]2C[C@@H](O)[C@H](CO)O2)c(=O)[nH]c1=O", "activity change, negative = inhibition": "-0.685%"}
{"smiles": "Fc1ccc(C(c2ccc(F)cc2)N2CCN(CC=Cc3ccccc3)CC2)cc1", "activity change, negative = inhibition": "3.66%"}
{"smiles": "CCN1CCN(c2ccc(Nc3cc(N(C)C(=O)Nc4c(Cl)c(OC)cc(OC)c4Cl)ncn3)cc2)CC1", "activity change, negative = inhibition": "15.7%"}
{"smiles": "C=CC[N+]1([C@H]2C[C@H]3[C@@H]4CC[C@H]5C[C@H](O)[C@@H](N6CCOCC6)C[C@]5(C)[C@@H]4CC[C@]3(C)[C@H]2OC(C)=O)CCCC1", "activity change, negative = inhibition": "6.37%"}
{"smiles": "CN[C@H]1[C@@H](O[C@@H]2[C@H](O[C@@H]3[C@@H](O)[C@@H](O)[C@@H](N=C(N)N)[C@@H](O)[C@@H]3N=C(N)N)O[C@H](C)[C@@]2(O)C=O)O[C@@H](CO)[C@@H](O)[C@H]1O", "activity change, negative = inhibition": "6.06% [at 15.3 µM]"}
{"smiles": "COc1cc(N2CCN(C)CC2)ccc1Nc1nc(N)c(C(=O)c2c(Cl)cccc2Cl)s1", "activity change, negative = inhibition": "8.96%"}
{"smiles": "CCCCC[C@H](O)C=C[C@H]1[C@H](O)CC(=O)[C@H]1CCCCCCC(=O)O", "activity change, negative = inhibition": "-4.81%"}
{"smiles": "COC(=O)[C@H](c1ccccc1Cl)N1CCc2sccc2C1", "activity change, negative = inhibition": "-2.56%"}
{"smiles": "CC(C)(F)C[C@H](N[C@@H](c1ccc(-c2ccc(S(C)(=O)=O)cc2)cc1)C(F)(F)F)C(=O)NC1(C#N)CC1", "activity change, negative = inhibition": "8.7%"}
{"smiles": "OCCn1cc(-c2ccc3c(c2)CCC3=NO)c(-c2ccncc2)n1", "activity change, negative = inhibition": "2.79%"}
{"smiles": "CC1(C)OC2CC3C4CC(F)C5=CC(=O)C=CC5(C)C4C(O)CC3(C)[C@]2(C(=O)CO)O1", "note": "(stereo partly specified)", "activity change, negative = inhibition": "-0.0853%"}
{"smiles": "Cc1ccc(C(=O)N(CCCN)[C@@H](c2oc3cc(Cl)ccc3c(=O)c2Cc2ccccc2)C(C)C)cc1", "Potency": "10.5 µM (active)"}
{"smiles": "CNc1nc(Nc2ccc(C(=O)N3CCOCC3)cc2OC)ncc1Cl", "activity change, negative = inhibition": "15%"}
{"smiles": "C[C@H](CCC(=O)O)[C@H]1CC[C@H]2[C@H]3[C@@H](CC[C@]12C)[C@@]1(C)CC[C@@H](O)C[C@H]1C[C@@H]3O", "activity change, negative = inhibition": "6.8%"}
